PMC8384837, “Expanding the binding specificity for RNA recognition by a PUF domain”
Numbering of substitutions follows the chain as printed.

Legend:
Assay in all cases: yeast three-hybrid, YBZ-1, SC-Leu-His + 0.5 mM 3-AT, 4 days
Settings in all cases: tags: N-Gal4 AD-HA kept; label: inside an RPR1-promoter hybrid RNA with tandem MS2 sites; ssRNA
[1] = molecular target: PUM1 PUF domain R2-KRG (Homo sapiens, UniProt Q14671 828-1176, N899K;Y900R;Q903G)
Method in brief: (§1)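 Pumilio-1 PUF domain libraries, randomized (NNK) at the three base-contacting residues of each repeat, were co-expressed with matching RNA elements from a centromeric plasmid in strain YBZ-1 (LexA–MS2 coat fusion, HIS3 reporter). Transformants were plated on SC-Leu (input) and SC-Leu-His + 0.5 mM 3-AT (selection) for four days, and repeat regions were PCR-amplified and Illumina-sequenced. The interaction score is the log2 change in variant frequency from input to selection, with pseudocount 1 where absent.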

[2] = molecular target: PUM1 PUF domain R7-LSS (Homo sapiens, UniProt Q14671 828-1176, S1079L;N1080S;E1083S)
Method in brief: as §1

[3] = molecular target: T1, PUM1 PUF domain R6-CFR (Homo sapiens, UniProt Q14671 828-1176, N1043C;Y1044F;Q1047R)
T1 sequence: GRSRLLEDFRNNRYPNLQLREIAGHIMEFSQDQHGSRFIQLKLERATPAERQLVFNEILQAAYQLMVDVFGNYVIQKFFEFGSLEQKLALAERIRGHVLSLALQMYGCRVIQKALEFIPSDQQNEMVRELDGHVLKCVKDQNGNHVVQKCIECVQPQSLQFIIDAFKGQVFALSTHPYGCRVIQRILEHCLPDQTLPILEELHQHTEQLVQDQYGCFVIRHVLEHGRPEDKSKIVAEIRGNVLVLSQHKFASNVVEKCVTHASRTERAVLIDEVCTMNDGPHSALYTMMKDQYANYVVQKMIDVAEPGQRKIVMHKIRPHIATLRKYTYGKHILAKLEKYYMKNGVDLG
Method in brief: as §1

[4] = molecular target: PUM1 PUF domain R5-PLD (Homo sapiens, UniProt Q14671 828-1176, C1007P;R1008L;Q1011D)
Method in brief: as §1

[5] = molecular target: PUM1 PUF domain R8-GFR (Homo sapiens, UniProt Q14671 828-1176, N1122G;Y1123F;Q1126R)
Method in brief: as §1

[6] = molecular target: PUM1 PUF domain R3-LYE (Homo sapiens, UniProt Q14671 828-1176, C935L;R936Y;Q939E)
Method in brief: as §1

[7] = molecular target: PUM1 PUF domain R5-RKG (Homo sapiens, UniProt Q14671 828-1176, C1007R;R1008K;Q1011G)
Method in brief: as §1

[8] = molecular target: PUM1 PUF domain R5-SRV (Homo sapiens, UniProt Q14671 828-1176, C1007S;Q1011V)
Method in brief: as §1

[9] = molecular target: PUM1 PUF domain R5-SRK (Homo sapiens, UniProt Q14671 828-1176, C1007S;Q1011K)
Method in brief: as §1

[10] = molecular target: PUM1 PUF domain R3-IRT (Homo sapiens, UniProt Q14671 828-1176, C935I;Q939T)
Method in brief: as §1

[11] = molecular target: T2, PUM1 PUF domain R6-IYL (Homo sapiens, UniProt Q14671 828-1176, N1043I;Q1047L)
T2 sequence: T1 sequence with C216I, F217Y, R220L
Method in brief: as §1

[12] = molecular target: PUM1 PUF domain R3-GRT (Homo sapiens, UniProt Q14671 828-1176, C935G;Q939T)
Method in brief: as §1

[13] = molecular target: PUM1 PUF domain R1-KGM (Homo sapiens, UniProt Q14671 828-1176, S863K;R864G;Q867M)
Method in brief: as §1

[14] = molecular target: PUM1 PUF domain R7-KYN (Homo sapiens, UniProt Q14671 828-1176, S1079K;N1080Y;E1083N)
Method in brief: as §1

[15] = molecular target: PUM1 PUF domain R4-DWR (Homo sapiens, UniProt Q14671 828-1176, N971D;H972W;Q975R)
Method in brief: as §1

[16] = molecular target: PUM1 PUF domain R5-KPV (Homo sapiens, UniProt Q14671 828-1176, C1007K;R1008P;Q1011V)
Method in brief: as §1

[17] = molecular target: PUM1 PUF domain R3-WFS (Homo sapiens, UniProt Q14671 828-1176, C935W;R936F;Q939S)
Method in brief: as §1

[18] = molecular target: T3, PUM1 PUF domain R6-LFG (Homo sapiens, UniProt Q14671 828-1176, N1043L;Y1044F;Q1047G)
T3 sequence: T1 sequence with C216L, R220G
Method in brief: as §1

[19] = molecular target: PUM1 PUF domain R5-LHP (Homo sapiens, UniProt Q14671 828-1176, C1007L;R1008H;Q1011P)
Method in brief: as §1

[20] = molecular target: PUM1 PUF domain R3-FCE (Homo sapiens, UniProt Q14671 828-1176, C935F;R936C;Q939E)
Method in brief: as §1

## GGCUAGAACUAGUGGAUCCCCCGGCGCCCGGCGGCUCGAGCCCGGGUAAGUGUAAAGAGUCUGCAUGCCGCCGGGCGCCAUGCCUGCAGGUCGACUCUAGAAAACAUG
[1]
  binding signal: 4.1 log2 enrichment (interaction score)

## GGCUAGAACUAGUGGAUCCCCCGGCGCCCGGCGGCUCGAGCCCGGGUAAGUUUAAAUAGUCUGCAUGCCGCCGGGCGCCAUGCCUGCAGGUCGACUCUAGAAAACAUG
[2]
  binding signal: 2.47 log2 enrichment (interaction score)

## GGCUAGAACUAGUGGAUCCCCCGGCGCCCGGCGGCUCGAGCCCGGGUAAGUGCAAAUAGUCUGCAUGCCGCCGGGCGCCAUGCCUGCAGGUCGACUCUAGAAAACAUG
[3]
  binding signal: 6.28 log2 enrichment (interaction score)

## GGCUAGAACUAGUGGAUCCCCCGGCGCCCGGCGGCUCGAGCCCGGGUAAGUGUAAAUAGUCUGCAUGCCGCCGGGCGCCAUGCCUGCAGGUCGACUCUAGAAAACAUG
[3]
  binding signal: 4.59 log2 enrichment (interaction score)
[4]
  binding signal: 2.61 log2 enrichment (interaction score)
[5]
  binding signal: 4.66 log2 enrichment (interaction score)
[6]
  binding signal: 3.76 log2 enrichment (interaction score)
[7]
  binding signal: 0.47 log2 enrichment (interaction score)
[8]
  binding signal: 0.54 log2 enrichment (interaction score)
[9]
  binding signal: 3.38 log2 enrichment (interaction score)
[10]
  binding signal: 4.08 log2 enrichment (interaction score)
[11]
  binding signal: 4.93 log2 enrichment (interaction score)
[12]
  binding signal: 2.82 log2 enrichment (interaction score)

## GGCUAGAACUAGUGGAUCCCCCGGCGCCCGGCGGCUCGAGCCCGGGUAAGUGUAAAUUGUCUGCAUGCCGCCGGGCGCCAUGCCUGCAGGUCGACUCUAGAAAACAUG
[13]
  binding signal: 0.32 log2 enrichment (interaction score)

## GGCUAGAACUAGUGGAUCCCCCGGCGCCCGGCGGCUCGAGCCCGGGUAAGUCUAAAUAGUCUGCAUGCCGCCGGGCGCCAUGCCUGCAGGUCGACUCUAGAAAACAUG
[14]
  binding signal: 3.09 log2 enrichment (interaction score)

## GGCUAGAACUAGUGGAUCCCCCGGCGCCCGGCGGCUCGAGCCCGGGUAAGUGUAUAUAGUCUGCAUGCCGCCGGGCGCCAUGCCUGCAGGUCGACUCUAGAAAACAUG
[15]
  binding signal: 5.3 log2 enrichment (interaction score)

## GGCUAGAACUAGUGGAUCCCCCGGCGCCCGGCGGCUCGAGCCCGGGUAAGUGUCAAUAGUCUGCAUGCCGCCGGGCGCCAUGCCUGCAGGUCGACUCUAGAAAACAUG
[16]
  binding signal: 3.85 log2 enrichment (interaction score)
[7]
  binding signal: 2 log2 enrichment (interaction score)
[9]
  binding signal: 2.72 log2 enrichment (interaction score)

## GGCUAGAACUAGUGGAUCCCCCGGCGCCCGGCGGCUCGAGCCCGGGUAAGUGUAAUUAGUCUGCAUGCCGCCGGGCGCCAUGCCUGCAGGUCGACUCUAGAAAACAUG
[17]
  binding signal: 2.63 log2 enrichment (interaction score)
[12]
  binding signal: 1.63 log2 enrichment (interaction score)

## GGCUAGAACUAGUGGAUCCCCCGGCGCCCGGCGGCUCGAGCCCGGGUAAGUGUACAUAGUCUGCAUGCCGCCGGGCGCCAUGCCUGCAGGUCGACUCUAGAAAACAUG
[15]
  binding signal: 6.69 log2 enrichment (interaction score)

## GGCUAGAACUAGUGGAUCCCCCGGCGCCCGGCGGCUCGAGCCCGGGUAAGUGUGAAUAGUCUGCAUGCCGCCGGGCGCCAUGCCUGCAGGUCGACUCUAGAAAACAUG
[8]
  binding signal: 2.79 log2 enrichment (interaction score)
[9]
  binding signal: 3.42 log2 enrichment (interaction score)

## GGCUAGAACUAGUGGAUCCCCCGGCGCCCGGCGGCUCGAGCCCGGGUAAGUGAAAAUAGUCUGCAUGCCGCCGGGCGCCAUGCCUGCAGGUCGACUCUAGAAAACAUG
[3]
  binding signal: 4.42 log2 enrichment (interaction score)
[18]
  binding signal: 5.7 log2 enrichment (interaction score)

## GGCUAGAACUAGUGGAUCCCCCGGCGCCCGGCGGCUCGAGCCCGGGUAAGCGUAAAUAGUCUGCAUGCCGCCGGGCGCCAUGCCUGCAGGUCGACUCUAGAAAACAUG
[5]
  binding signal: 4.51 log2 enrichment (interaction score)

## GGCUAGAACUAGUGGAUCCCCCGGCGCCCGGCGGCUCGAGCCCGGGUAAGUGUUAAUAGUCUGCAUGCCGCCGGGCGCCAUGCCUGCAGGUCGACUCUAGAAAACAUG
[16]
  binding signal: 1.4 log2 enrichment (interaction score)
[7]
  binding signal: 2.88 log2 enrichment (interaction score)
[9]
  binding signal: 5.28 log2 enrichment (interaction score)
[19]
  binding signal: 3.09 log2 enrichment (interaction score)

## GGCUAGAACUAGUGGAUCCCCCGGCGCCCGGCGGCUCGAGCCCGGGUAAGUGUAAGUAGUCUGCAUGCCGCCGGGCGCCAUGCCUGCAGGUCGACUCUAGAAAACAUG
[20]
  binding signal: 3.54 log2 enrichment (interaction score)
[12]
  binding signal: 1.58 log2 enrichment (interaction score)

## GGCUAGAACUAGUGGAUCCCCCGGCGCCCGGCGGCUCGAGCCCGGGUAAGUGUAAAUCGUCUGCAUGCCGCCGGGCGCCAUGCCUGCAGGUCGACUCUAGAAAACAUG
[13]
  binding signal: 2.83 log2 enrichment (interaction score)
